The target of test [1] is T1, Tyrosine-protein kinase receptor TYRO3 (Homo sapiens) (UniProt Q06418).
T1 sequence (whole entry): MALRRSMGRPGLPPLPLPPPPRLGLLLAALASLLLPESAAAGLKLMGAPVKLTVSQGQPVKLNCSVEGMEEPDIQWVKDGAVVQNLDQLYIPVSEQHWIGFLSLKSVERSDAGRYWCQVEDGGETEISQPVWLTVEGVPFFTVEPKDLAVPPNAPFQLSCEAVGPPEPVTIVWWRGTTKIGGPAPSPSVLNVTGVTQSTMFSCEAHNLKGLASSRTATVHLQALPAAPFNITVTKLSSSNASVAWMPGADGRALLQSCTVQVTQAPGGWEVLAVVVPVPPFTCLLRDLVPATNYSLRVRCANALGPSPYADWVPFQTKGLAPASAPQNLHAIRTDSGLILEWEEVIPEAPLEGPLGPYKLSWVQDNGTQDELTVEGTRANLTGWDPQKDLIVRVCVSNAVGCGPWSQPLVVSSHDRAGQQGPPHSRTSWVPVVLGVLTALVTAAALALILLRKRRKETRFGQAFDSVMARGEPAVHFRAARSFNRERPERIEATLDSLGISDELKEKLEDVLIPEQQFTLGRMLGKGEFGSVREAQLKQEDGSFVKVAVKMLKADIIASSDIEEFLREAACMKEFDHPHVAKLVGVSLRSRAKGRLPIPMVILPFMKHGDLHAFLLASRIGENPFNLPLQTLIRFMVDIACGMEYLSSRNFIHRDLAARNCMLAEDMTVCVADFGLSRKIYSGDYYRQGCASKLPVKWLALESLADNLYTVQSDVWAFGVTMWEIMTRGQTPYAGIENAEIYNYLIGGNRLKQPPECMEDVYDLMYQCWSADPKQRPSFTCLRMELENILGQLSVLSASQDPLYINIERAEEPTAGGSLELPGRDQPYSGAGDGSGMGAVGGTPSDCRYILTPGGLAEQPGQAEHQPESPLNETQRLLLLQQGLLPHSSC
The settings on record: at 1 µM.

The target in test [2] is Tyrosine-protein kinase Yes (Homo sapiens) (UniProt P07947). The settings on record: at 0.1 µM.
Sequence of Tyrosine-protein kinase Yes (Homo sapiens) (P07947 2-543 limits assumed): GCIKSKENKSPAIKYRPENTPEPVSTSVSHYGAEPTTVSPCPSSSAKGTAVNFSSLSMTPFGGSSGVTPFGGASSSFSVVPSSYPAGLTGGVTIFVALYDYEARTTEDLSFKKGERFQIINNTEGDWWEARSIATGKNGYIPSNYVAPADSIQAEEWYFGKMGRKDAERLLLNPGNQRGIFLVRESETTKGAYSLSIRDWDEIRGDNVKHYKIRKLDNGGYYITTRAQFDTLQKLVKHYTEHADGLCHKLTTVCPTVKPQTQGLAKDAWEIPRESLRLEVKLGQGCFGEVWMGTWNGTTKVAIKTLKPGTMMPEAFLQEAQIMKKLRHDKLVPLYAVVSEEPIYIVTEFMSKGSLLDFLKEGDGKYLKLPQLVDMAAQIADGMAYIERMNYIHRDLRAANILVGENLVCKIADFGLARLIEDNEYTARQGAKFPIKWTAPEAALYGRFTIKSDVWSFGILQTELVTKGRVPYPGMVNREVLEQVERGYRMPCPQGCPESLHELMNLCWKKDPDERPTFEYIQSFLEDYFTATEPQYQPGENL
Test [3] has the same target. Particulars: at 1 µM.
Test [4] has as its target T2, Tyrosine-protein kinase ZAP-70 (Homo sapiens) (UniProt P43403).
T2 sequence (whole entry): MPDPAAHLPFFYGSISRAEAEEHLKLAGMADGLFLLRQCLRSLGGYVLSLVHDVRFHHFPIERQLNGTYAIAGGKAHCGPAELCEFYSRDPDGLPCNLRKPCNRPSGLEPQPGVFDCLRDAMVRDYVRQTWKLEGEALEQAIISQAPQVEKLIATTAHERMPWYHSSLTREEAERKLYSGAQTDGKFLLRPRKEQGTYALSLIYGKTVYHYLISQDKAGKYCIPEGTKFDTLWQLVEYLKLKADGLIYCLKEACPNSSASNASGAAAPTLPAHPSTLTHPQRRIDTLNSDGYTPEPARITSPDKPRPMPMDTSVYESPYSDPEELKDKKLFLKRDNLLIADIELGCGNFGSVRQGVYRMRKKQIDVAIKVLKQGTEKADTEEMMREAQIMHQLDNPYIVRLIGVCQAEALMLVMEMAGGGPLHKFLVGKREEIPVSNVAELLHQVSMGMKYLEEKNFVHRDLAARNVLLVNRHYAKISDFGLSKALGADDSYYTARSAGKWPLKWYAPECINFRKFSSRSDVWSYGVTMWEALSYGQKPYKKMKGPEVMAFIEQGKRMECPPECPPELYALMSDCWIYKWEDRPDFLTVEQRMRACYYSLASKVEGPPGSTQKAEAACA
The settings on record: at 0.1 µM.

Test [5] has as its target T2, Tyrosine-protein kinase ZAP-70 (Homo sapiens). The settings on record: at 1 µM.
Test [6] has as its target Serine/threonine-protein kinase B-raf (Homo sapiens) (UniProt P15056). Particulars: at 0.1 µM.
Test [7] shares this target. Particulars: at 1 µM.
For test [8], the system named is Serine/threonine-protein kinase B-raf (Homo sapiens), P15056 [V600E]. Particulars: at 0.1 µM.
Sequence of Serine/threonine-protein kinase B-raf (Homo sapiens), P15056 [V600E] (P15056 whole entry V600E): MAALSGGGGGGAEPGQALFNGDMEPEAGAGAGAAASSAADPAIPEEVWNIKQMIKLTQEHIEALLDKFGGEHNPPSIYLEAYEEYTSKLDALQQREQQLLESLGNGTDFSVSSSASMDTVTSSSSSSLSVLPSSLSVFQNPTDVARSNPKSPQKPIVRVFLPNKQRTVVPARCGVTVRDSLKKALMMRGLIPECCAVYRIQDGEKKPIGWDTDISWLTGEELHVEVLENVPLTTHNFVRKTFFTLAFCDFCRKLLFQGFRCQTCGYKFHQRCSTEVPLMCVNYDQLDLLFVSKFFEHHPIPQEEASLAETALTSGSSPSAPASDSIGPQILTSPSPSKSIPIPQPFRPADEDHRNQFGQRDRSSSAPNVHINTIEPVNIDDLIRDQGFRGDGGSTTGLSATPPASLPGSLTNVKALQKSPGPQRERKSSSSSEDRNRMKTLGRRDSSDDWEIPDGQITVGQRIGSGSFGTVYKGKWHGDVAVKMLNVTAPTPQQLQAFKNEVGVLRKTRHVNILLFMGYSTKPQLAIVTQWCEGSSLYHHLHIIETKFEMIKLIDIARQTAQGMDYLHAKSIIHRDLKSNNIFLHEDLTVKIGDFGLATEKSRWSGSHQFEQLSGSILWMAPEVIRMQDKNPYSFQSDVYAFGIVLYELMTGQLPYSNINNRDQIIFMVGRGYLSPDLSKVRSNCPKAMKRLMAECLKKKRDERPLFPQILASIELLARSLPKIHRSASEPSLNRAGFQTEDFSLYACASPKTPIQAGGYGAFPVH
Test [9] has the same test system. Particulars: at 1 µM.
The target in test [10] is RAF proto-oncogene serine/threonine-protein kinase (Homo sapiens) (UniProt P04049). Particulars: at 0.1 µM.
Sequence of RAF proto-oncogene serine/threonine-protein kinase (Homo sapiens) (P04049 whole entry): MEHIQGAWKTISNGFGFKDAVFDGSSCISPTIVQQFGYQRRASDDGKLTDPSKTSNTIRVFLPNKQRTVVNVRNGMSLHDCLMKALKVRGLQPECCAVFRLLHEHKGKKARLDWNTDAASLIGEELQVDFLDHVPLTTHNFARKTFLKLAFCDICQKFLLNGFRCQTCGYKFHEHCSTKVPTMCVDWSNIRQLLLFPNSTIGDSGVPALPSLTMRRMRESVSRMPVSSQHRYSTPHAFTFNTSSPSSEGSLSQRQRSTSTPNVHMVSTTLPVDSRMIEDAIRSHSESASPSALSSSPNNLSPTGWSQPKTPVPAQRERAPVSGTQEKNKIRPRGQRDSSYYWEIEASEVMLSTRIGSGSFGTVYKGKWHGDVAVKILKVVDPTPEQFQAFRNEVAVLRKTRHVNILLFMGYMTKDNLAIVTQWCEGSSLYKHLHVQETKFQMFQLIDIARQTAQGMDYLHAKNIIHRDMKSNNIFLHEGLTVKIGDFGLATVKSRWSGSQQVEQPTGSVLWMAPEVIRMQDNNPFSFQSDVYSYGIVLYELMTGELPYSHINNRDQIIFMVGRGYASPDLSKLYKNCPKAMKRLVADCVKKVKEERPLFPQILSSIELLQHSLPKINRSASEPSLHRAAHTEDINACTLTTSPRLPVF
The target is the same in test [11]. Particulars: at 1 µM.
The target in test [12] is T3, Interleukin-1 receptor-associated kinase 4 (Homo sapiens) (UniProt Q9NWZ3).
T3 sequence (whole entry): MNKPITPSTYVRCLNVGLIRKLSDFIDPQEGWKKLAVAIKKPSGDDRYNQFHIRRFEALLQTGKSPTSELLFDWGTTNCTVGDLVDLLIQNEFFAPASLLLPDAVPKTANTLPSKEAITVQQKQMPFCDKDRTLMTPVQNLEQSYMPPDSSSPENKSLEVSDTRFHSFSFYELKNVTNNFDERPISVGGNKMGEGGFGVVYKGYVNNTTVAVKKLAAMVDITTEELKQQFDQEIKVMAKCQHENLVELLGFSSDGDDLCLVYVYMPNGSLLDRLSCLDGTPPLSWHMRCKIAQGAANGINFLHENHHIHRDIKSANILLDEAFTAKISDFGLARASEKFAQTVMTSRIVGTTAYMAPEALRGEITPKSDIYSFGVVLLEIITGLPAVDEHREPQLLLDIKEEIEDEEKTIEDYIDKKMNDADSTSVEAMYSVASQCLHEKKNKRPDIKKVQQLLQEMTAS
The settings on record: at 0.1 µM.

Test [13] concerns the target T3, Interleukin-1 receptor-associated kinase 4 (Homo sapiens). Particulars: at 1 µM.
For test [14], the target named is Leucine-rich repeat serine/threonine-protein kinase 2 (Homo sapiens) (UniProt Q5S007). The settings on record: at 0.1 µM.
Sequence of Leucine-rich repeat serine/threonine-protein kinase 2 (Homo sapiens) (Q5S007 whole entry): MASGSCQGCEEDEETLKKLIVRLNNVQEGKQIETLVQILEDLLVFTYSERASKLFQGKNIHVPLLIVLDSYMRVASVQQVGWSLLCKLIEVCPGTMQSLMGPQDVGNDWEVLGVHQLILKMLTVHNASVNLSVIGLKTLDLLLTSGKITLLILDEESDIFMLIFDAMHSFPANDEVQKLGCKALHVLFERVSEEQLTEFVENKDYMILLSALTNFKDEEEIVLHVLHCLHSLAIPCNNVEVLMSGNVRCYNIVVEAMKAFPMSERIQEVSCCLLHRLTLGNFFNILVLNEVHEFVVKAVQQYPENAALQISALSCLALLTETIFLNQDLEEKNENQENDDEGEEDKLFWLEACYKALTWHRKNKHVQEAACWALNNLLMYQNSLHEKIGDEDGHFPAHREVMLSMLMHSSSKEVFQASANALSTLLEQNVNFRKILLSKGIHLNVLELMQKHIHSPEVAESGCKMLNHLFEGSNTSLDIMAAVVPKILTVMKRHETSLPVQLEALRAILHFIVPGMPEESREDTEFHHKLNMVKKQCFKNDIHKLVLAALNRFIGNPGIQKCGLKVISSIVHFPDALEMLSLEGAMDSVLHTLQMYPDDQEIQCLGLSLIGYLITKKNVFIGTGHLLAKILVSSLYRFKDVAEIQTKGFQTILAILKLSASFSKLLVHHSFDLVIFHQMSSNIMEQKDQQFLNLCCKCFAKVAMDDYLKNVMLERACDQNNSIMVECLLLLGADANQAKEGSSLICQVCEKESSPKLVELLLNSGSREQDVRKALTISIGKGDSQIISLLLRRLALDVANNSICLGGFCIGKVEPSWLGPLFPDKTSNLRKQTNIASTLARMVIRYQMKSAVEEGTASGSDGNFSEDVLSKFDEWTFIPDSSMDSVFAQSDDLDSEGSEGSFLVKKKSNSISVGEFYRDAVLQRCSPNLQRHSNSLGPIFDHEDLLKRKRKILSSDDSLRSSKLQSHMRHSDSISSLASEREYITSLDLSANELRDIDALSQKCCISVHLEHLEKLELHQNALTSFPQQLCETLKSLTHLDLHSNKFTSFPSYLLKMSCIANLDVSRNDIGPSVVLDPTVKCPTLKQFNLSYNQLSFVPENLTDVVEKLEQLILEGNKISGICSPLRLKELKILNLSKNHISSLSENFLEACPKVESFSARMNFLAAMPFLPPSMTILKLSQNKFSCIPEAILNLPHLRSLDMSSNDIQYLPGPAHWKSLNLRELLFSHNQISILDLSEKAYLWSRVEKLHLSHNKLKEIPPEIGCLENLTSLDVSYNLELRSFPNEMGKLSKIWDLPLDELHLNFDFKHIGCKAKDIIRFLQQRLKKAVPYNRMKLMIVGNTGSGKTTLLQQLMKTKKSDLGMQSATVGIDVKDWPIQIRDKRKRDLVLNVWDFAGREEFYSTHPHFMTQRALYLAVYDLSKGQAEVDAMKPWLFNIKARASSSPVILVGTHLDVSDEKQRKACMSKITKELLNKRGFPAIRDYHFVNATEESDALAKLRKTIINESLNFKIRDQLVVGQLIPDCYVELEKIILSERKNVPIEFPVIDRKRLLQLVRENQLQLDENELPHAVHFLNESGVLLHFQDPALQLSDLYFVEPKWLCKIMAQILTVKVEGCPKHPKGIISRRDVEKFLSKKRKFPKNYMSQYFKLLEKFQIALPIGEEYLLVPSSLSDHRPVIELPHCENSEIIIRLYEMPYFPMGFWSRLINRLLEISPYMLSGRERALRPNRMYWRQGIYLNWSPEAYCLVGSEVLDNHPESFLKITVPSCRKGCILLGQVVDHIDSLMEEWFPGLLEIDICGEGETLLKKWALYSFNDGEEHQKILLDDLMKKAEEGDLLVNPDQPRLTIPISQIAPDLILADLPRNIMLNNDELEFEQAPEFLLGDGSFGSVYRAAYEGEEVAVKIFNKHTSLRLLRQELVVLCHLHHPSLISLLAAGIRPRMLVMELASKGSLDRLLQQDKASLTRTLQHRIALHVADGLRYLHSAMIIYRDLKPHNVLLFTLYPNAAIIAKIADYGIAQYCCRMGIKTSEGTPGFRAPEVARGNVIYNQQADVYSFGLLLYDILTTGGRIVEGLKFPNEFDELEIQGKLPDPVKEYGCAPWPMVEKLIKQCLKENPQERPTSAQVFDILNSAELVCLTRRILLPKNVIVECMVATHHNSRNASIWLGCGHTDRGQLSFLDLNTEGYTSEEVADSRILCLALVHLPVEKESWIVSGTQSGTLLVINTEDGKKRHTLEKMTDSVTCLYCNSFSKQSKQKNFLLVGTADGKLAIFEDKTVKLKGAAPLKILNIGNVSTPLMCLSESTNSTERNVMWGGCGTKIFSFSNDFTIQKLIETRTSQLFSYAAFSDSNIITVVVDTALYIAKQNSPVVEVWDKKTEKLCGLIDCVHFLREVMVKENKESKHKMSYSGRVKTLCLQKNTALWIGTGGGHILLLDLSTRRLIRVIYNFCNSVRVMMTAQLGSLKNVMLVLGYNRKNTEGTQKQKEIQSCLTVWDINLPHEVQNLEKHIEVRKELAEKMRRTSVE
For test [15] the target is unchanged. Particulars: at 1 µM.
The test system of test [16] is Leucine-rich repeat serine/threonine-protein kinase 2 (Homo sapiens), Q5S007 [G2019S]. The settings on record: at 0.1 µM.
Sequence of Leucine-rich repeat serine/threonine-protein kinase 2 (Homo sapiens), Q5S007 [G2019S] (Q5S007 whole entry G2019S): as the sequence (Q5S007 whole entry) above, with G2019S counted along it
For test [17] the test system is unchanged. The settings on record: at 1 µM.

The values below come from ChEMBL document CHEMBL1961873, “Compounds: GSK PKIS; Assays: Nanosyn kinase panel” (2012).

Sequence of Serine/threonine-protein kinase B-raf (Homo sapiens) (P15056 whole entry): as the sequence (P15056 whole entry V600E) above, with E600V counted along it

Consider `COc1ccc(-c2coc3ncnc(N)c23)cc1`, for which the inhibition in test [1] was 0.37%; in [2] it was 1.25%; in test [3], 2.89%; in test [4], 0.06%; in test [5] it was 4.55%; in test [6], 4.66%. The inhibition amounted to 7.42% in [7]; 6.07% in [8]; 6.81% in test [9]; 2.99% in [10]; 4.1% in test [11]; 0.41% in [12]. Besides, the inhibition in test [13] worked out at 1.48%; in [14] it was 3.62%; in [15], 6.4%; in [16], 4.35%; in test [17], 7.19%.

For `CCn1c(-c2nonc2N)nc2c(C#CC(C)(C)O)nc(CN3CCCC3)cc21`, the inhibition was -1.52% in [1]; -0.41% in test [2]; 5.7% in [3]; 2.82% in [4]; 1.75% in [5]; -1.46% in test [6]. Also, the inhibition in test [7] was -1.6%; in test [8], -1.31%; in [9] it was -0.8%; in test [10], -3.54%; in [11], -7.96%; in [12] it was 3.31%. In addition, the inhibition in test [13] is -0.93%; in test [14], -0.1%; in test [15], 1.92%; in test [16] it was 0.81%; in test [17], 3.54%.

In the case of `CCn1c(-c2nonc2N)nc2cncc(C(=O)N3CC[C@H](N)C3)c21`, the inhibition in test [1] was 6.78%; in [2], 1.84%; in test [3] it was 5.96%; in test [4], -1.89%; in test [5] it was -1.69%; in test [6] it was 6.39%. Besides, the inhibition in test [7] is 7.03%; in test [8] it was 7.1%; in test [9] it was 6.82%; in test [10], 12.6%; in test [11], 3.85%; in [12], 2.88%. For the same compound, the inhibition amounted to 2.25% in test [13]; 4.57% in test [14]; 14.5% in [15]; 7.16% in [16]; 29.5% in test [17].

For `CCn1c(-c2nonc2N)nc2cncc(C(=O)N3CCNCC3)c21`, the inhibition in test [1] was 2.14%; in test [2], 2.93%; in [3], 3.85%; in test [4] it was 2.85%; in test [5], 4.99%; in test [6] it was 9.15%. For the same compound, the inhibition is 11.5% in test [7]; 6.08% in test [8]; 5.58% in [9]; 4.15% in test [10]; -2.31% in test [11]; 2.74% in [12]. Also, the inhibition in [13] amounted to 3.54%; in test [14] it was 1.69%; in test [15], 0.35%; in [16], 3.72%; in test [17] it was 7.17%.

Regarding `CS(=O)(=O)CCNCc1ccc(-c2ccc3ncnc(Nc4ccc(OCc5ccccc5)c(Cl)c4)c3c2)o1`, the inhibition in test [1] was 2.01%; in [2], 7.69%; in test [3], 39.4%; in test [4], -7.6%; in test [5] it was -0.02%; in test [6], 0.1%. For the same compound, the inhibition is 1.24% in test [7]; 1.67% in test [8]; 1.38% in test [9]; -1.06% in test [10]; -1.69% in test [11]; 0.4% in test [12]. Besides, the inhibition in test [13] was 0.86%; in test [14], 2.66%; in [15], 7.97%; in [16] it was 4.51%; in test [17], 7.5%.

Take `CS(=O)(=O)Nc1ccc(N/C=C2\C(=O)Nc3ccccc32)cc1`: the inhibition is 6.06% in test [1]; -1.31% in test [2]; 10.4% in [3]; -3.14% in test [4]; -2.93% in [5]; -2.74% in [6]. Also, the inhibition in test [7] is -2.55%; in test [8], -3.06%; in test [9], -2.04%; in test [10], -5.04%; in test [11], -2.68%; in test [12] it was -0.49%. Further, the inhibition is -0.15% in test [13]; 1.31% in test [14]; 18.1% in test [15]; 5.01% in test [16]; 31.3% in [17].

For `Nc1nc(-c2ccc3c(c2)C(=Cc2cc(Br)c(O)c(Br)c2)C(=O)N3)cs1`, the inhibition in test [1] is 2.67%; in test [2] it was -4.7%; in [3], 6.08%; in test [4], 0.01%; in test [5] it was -1.62%; in test [6], 4.51%. Further, the inhibition in [7] was determined as 13.7%; in test [8] it was 3.07%; in test [9], 14.7%; in [10], 2.35%; in test [11] it was 26.7%; in test [12], 3.08%. Also, the inhibition in test [13] was -0.15%; in test [14], 0.74%; in test [15] it was 14.2%; in test [16], 10.3%; in test [17], 43.5%.
